In PubChem BioAssay (NCI) one finds growth data, which are given here for 37 molecules.

Molecules are shown by their SMILES. “And” between values parts separate entries of the source, which are not always exact repeats. Identical values can stand only once. Compounds without any hit were thinned out: in the full panel of roughly 83,000, 20% have a hit.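 Cell lines were cultured in 96-well plates, exposed to a single compound concentration, and assessed for percent growth 48 hours later.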 A number with no mark means an inactive call. The source made the active and inactive calls.

The first assay relates to HCC-2998 colon. The experiment in a line: NCI-60 one-dose screen, 48 h (100 = growth as untreated, 0 = no growth, -100 = all killed). The note with it: 10 µM. How it is done: Growth inhibition of the HCC-2998 human tumor cell line is measured as a screen for anti-cancer activity. Cells are grown in 96 well plates and exposed to the test compound for 48 hours. Compounds are tested at a single concentration, which is 10^-5 M for most compounds. The reported endpoint is percent growth (GI% or GIPRCNT), where numbers from 0 - 100% represent growth inhibition, and numbers from -100% - 0 represent cell death. For example, a value of 40 represents 60% growth inhibition. A value of 0 means no net growth occurred over the course of the experiment. A value of -40 indicates 40% of cells at the beginning of the experiment died by the end of the experiment. A value of -100 means all cells are dead at the end of the experiment.
NCI-60 Human Tumor Cell Lines Screen was performed using the standard one-dose NCI protocol, which is described in more detail at https://dtp.cancer.gov/discovery_development/nci-60/default.htm.
Compounds with GIPRCNT values below 10 were considered active. Activity score was based on GIPRCNT using the following formula: […]
Score is 0 for GIPRCNT values of 100 or above, 50 for GIPRCNT values of 0, and 100 for GIPRCNT values of -100.
With `CN(C)C(=O)c1ccc(SC(=S)NCc2ccccc2)cc1`, the growth is 104%.

Take `O=C(Nc1cccc(Br)c1)Oc1cccc2cccnc12`: the growth is 98.2%.

In the case of `O=C(O)c1c(Cl)c(Cl)c(Cl)c(Cl)c1-c1c2cc(I)c(=O)c(I)c-2oc2c(I)c(O)c(I)cc12`, the growth is 110% and 106% and 113%.

The same assay, now with this note: 10 µM unless noted.
`CC1=CC(O)C2CC1C2(C)C` (stereo not given): the growth is 95.4% and 112%.

`CNc1ccc(N)cc1`: the growth was 100%.

On to `COc1cc(/C=C(/C)C[N+](=O)[O-])ccc1O`, for which the growth was 102%.

As to `CCCCCCCCCCCCCCCCCCOP(=O)([O-])OC1CC[N+](C)(C)CC1`, the growth was 5.08% (active) and -75.7% (active).

Take `CCC(CCCN(CC)CCc1ccccc1)OC(=O)c1cc(OC)c(OC)c(OC)c1` (stereo not given): the growth was 96.4%.

`Cc1ccc2c(ccc3c[n+]4c5ccccc5ccc4n32)c1`: the growth is -34.9% (active).

For the molecule `CCC(CC)COC(=O)c1ccc(O)c(O)c1`, the growth was 84.4%.

For `Cc1cc(N)c2ccccc2[n+]1CCCCCCCCCC[n+]1c(C)cc(N)c2ccccc21`, the growth was 0.513% (active).

Take `O=C1N[C@H]2[C@H](CS[C@H]2CCCCC(=O)N(CCP(c2ccccc2)c2ccccc2)CCP(c2ccccc2)c2ccccc2)N1`: the growth was 88.9%.

As for `Cc1ccnc2c1ccc1c(C)ccnc12`, the growth was 51.3%.

Take `CN1c2ccccc2C(C)(C)C12C=Cc1cc(O)ccc1O2` (stereo not given): the growth was 83.2%.

As to `Oc1c(Br)cc(Cl)cc1C(c1cc(Cl)cc(Br)c1O)C(Cl)(Cl)Cl`, the growth was 16.9%.

In the case of `O=C1C=CC(=O)N1C1c2ccccc2-c2ccccc21`, the growth was 114%.

For the molecule `NC(=S)N/N=C\c1nccc2c(C(F)(F)C(F)(F)C(F)(F)F)cccc12`, the growth was 13.3%.

Consider `CCOC(=O)/C=C/c1ccc([N+](=O)[O-])o1`, for which the growth was 95.7%.

With `N#CSCc1ccc(CSC#N)c(Cl)c1`, the growth was 102%.

Turning to `OC(CNc1ccnc2cc(Cl)ccc12)CNc1ccnc2cc(Cl)ccc12`, the growth was 46.1%.

For the molecule `O=C(/C=C\c1ccccc1)N1c2ccccc2CC1c1c[nH]c2ccccc12` (stereo not given), the growth was 85.6%.

As to `Oc1c(Cl)c2ccccc2c2ccccc12`, the growth was 117%.

As to `N#Cc1ccc([N+](=O)[O-])o1`, the growth is 117%.

Turning to `CCC(=O)Sc1ccccc1C(=O)Nc1ccc(Cl)cc1`, the growth is 85.7%.

Consider `CC(C)(C)CC(C)(C)c1ccc(OCCSC(=N)N)cc1`, for which the growth was -16% (active).

Turning to `S=C(NCCNC(=S)[S][Sn]([c]1ccccc1)([c]1ccccc1)[c]1ccccc1)[S][Sn]([c]1ccccc1)([c]1ccccc1)[c]1ccccc1`, the growth was -82.4% (active).

`C=C(Cl)C(=NC(C)(C)C)Nc1ccccc1C`: the growth is 113%.

Turning to `N#CC1C(=O)SC2c3ccccc3C(=O)c3ccccc3C12` (stereo not given), the growth was 102%.

As to `NC(=S)N/N=C/c1ccc(Cl)s1`, the growth is 111%.

As to `Oc1ccc(/C=N/NC(=S)Nc2ccccc2)nc1`, the growth is 5.05% (active).

Take `COC(=O)[C@@]12OC[C@]34[C@H]([C@@H](O)[C@@H]1O)[C@@]1(C)[C@H](O)C(=O)C=C(C)[C@@H]1C[C@H]3OC(=O)C(OC(C)=O)[C@@H]24` (stereo not given in full): the growth was -75.8% (active).

For `COc1ccccc1/C=C\C(=O)c1ccccc1`, the growth was 97%.

Regarding `Oc1c(Br)c(Br)c(O)c(Br)c1Br`, the growth is 128%.

Regarding `Nc1ncnc2c1ncn2C1OC(CO)C(O)C1O` (stereo not given), the growth was 105% and 31.2% and 107%.

As for `CCOc1ccc(-c2nc3ccc(-c4nc5ccc(N6CCN(C)CC6)cc5[nH]4)cc3[nH]2)cc1`, the growth was -95.3% (active).

Consider `CNC(=O)N/N=C/c1ccc([N+](=O)[O-])o1`, for which the growth was 106%.

`CN(C)c1ccc(C(=C2C=CC(=[N+](C)C)C=C2)c2ccc(N(C)C)cc2)cc1` (tested in a mixture with another compound): the growth was -80.3% (active).

Staying with this assay, now noted: 100 µM.
As for `CN(C)C(=O)c1ccc(SC(=S)NCc2ccccc2)cc1`, the growth was -78.3% (active).

For `O=C(Nc1cccc(Br)c1)Oc1cccc2cccnc12`, the growth was 59.9%.

On to `O=C(O)c1c(Cl)c(Cl)c(Cl)c(Cl)c1-c1c2cc(I)c(=O)c(I)c-2oc2c(I)c(O)c(I)cc12`, for which the growth was -7.72% (active).
